PGK inhibitor: inhibitors of T. brucei phosphoglycerate kinase; P07378; PGK/GAPDH coupled, Kinase-Glo luminescence, 60 min; Potency, µM (highest dose often 57.5 µM), for the others: at the top dose activity change, negative = inhibition, usual class: inhibitors; actives 0.043% (n = 380,000); AID 602233; also: potency is read from the fitted curve at half-maximal effect; % is scaled to controls: 0 for no effect and ±100 for the full control effect; nearly all actives have a fitted effect of over 60% in size
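Luminescent ATP detection (Kinase-Glo Plus) follows a 60-minute room-temperature incubation, with wells lacking PGK as controls. Buffer: 100 mM TEA (pH 7.6), 5 mM MgCl2, 0.01% Tween-20. Coupling enzyme GAPDH (100 nM final) supplies unstable 1,3-BPG in-well.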
FEN1 inh: inhibitors of human flap endonuclease 1; Recombinant FEN1 flap cleavage, fluorescence, 15 min; Potency, µM (top dose mostly 114 µM), inactives show at the top dose activity change, negative = inhibition, usual class: inhibitors; actives 0.35% (n = 390,000); AID 588795; also: potency is read from the fitted curve at half-maximal effect; % is scaled to controls: 0 for no effect and ±100 for the full control effect; nearly all actives have a fitted effect of over 65% in size
Target sequence (P39748 whole entry, looked up): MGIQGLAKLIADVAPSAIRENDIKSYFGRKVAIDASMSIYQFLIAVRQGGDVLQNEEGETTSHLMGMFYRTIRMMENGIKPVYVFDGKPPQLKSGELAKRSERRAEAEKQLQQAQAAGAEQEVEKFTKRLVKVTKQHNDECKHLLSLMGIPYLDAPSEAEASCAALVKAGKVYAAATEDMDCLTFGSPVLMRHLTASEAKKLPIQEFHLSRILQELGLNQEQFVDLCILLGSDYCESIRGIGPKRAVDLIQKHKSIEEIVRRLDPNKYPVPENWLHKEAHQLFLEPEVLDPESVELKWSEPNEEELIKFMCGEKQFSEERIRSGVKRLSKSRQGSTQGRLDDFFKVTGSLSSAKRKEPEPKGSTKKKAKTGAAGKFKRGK
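In this screen, 50 nM flap DNA substrate was added to 10 nM FEN1 pretreated with compound for 15 min at room temperature; cleavage was followed with reads at 0 and 15 min, and Hill fitting gave concentration–response parameters.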
WRN inhibitor: blocks human WRN helicase; Potency, µM (highest dose often 114 µM), inactives show at the highest dose activity change, negative = inhibition, hits mostly inhibitors; actives 0.46% (n = 360,000); AID 651768; Q14191; WRN helicase unwinding, fluorescent forked duplex, kinetic; also: potency is read from the fitted curve at half-maximal effect; % is scaled to controls: 0 for no effect and ±100 for the full control effect; nearly all actives have a fitted effect of over 55% in size
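WRN at 20 nM final preincubated with compound 15 min at room temperature; reaction started with 100 nM fluorophore/quencher forked duplex oligonucleotide and 2 mM ATP final. Unwinding followed kinetically by red fluorescence (ex 525, em 598 nm).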
PI5P4Ka inh: blocks human PI5P4K alpha kinase activity | P48426 | PI5P4Kalpha enzyme, ADP-Glo luminescence, 60 min; hits give low values | max response, % | actives 1.2% (n = 330,000); active = max response of -50% or lower; inconclusive = between -30% and -50%; inactive = -30% or higher; also: value at the top dose of about 77 µM; % is scaled to controls: 0 for no effect and ±100 for the full control effect
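Compounds were pin-transferred onto PI5P4Kalpha and substrate in HEPES pH 7.4 buffer with EGTA, CHAPS and 5% DMSO. ATP (5 microM final) started the reaction, which ran 60 minutes at room temperature before ADP-Glo detection.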
GRP78 ERSR act: ER stress response induction in glioma. U87-MG GRP78 promoter luciferase reporter, 16 h. Potency, µM, inactives show top-dose activation, usual class: activators. actives 0.02% (n = 420,000); also: potency is read from the fitted curve at half-maximal effect; series mostly up to about 76 µM; % of control where 0% means no effect; nearly all actives have a fitted effect of over 35% in size
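Stably transfected U87-MG glioma cells carrying a GRP78-based luciferase sensor; 16 h compound incubation. Luminescence end-point read 10 min after Bright-Glo addition at room temperature.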
Pin1 inhibitor: human Pin1 inhibition; Pin1 FP peptide displacement, HiFluor488, 10 min; Potency, µM (doses to about 115 µM), without a hit: at the top dose activity, negative = inhibition, most hits filed as inhibitors; actives 0.009% (n = 390,000); active = well fitted inhibition curve with a large enough effect in the polarisation, with a control signal flat, not every such curve was filed as active; inconclusive = small, poorly fitted or top-dose-only effect, or effect the other way, or a change in a side signal; inactive = no such curve, though single readings can be large or run the other way; the % refers to the polarisation; also: potency is read from the fitted curve at half-maximal effect; % is scaled to controls: 0 for no effect and ±100 for the full control effect
Target sequence (Q13526 whole entry, looked up): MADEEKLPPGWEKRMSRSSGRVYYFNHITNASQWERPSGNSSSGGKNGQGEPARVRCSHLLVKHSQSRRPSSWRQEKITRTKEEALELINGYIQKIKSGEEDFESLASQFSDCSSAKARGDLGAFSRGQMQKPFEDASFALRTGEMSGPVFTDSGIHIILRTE
Numbers without * were called inactive; i = inactive; ? = inconclusive; . = no result shown; [ ] = another dose, or the depositor's remark. Sampled rows, rich in hits. Any-hit rate of the full collection: about 1.3%. Unless noted, calls follow the shape of the dose curve; as a rule, active = well fitted curve in the direction sought with a large enough effect; inconclusive = small, poorly fitted or top-dose-only effect, or another doubt; inactive = no such curve, though single readings can be large; an effect the other way counts as inactive or inconclusive.

SMILES	PGK inhibitor	FEN1 inh	WRN inhibitor	PI5P4Ka inh	GRP78 ERSR act	Pin1 inhibitor
CC(CS(=O)(=O)c1ccc2c(c1)NC(=O)CS2)C(=O)NCc1ccccc1Cl (stereo not given)	7.9µM*	-21%	40µM*	?	-6%	?
CCCCCCC[n+]1ccc(/C=C/c2c(C)[nH]c3ccccc23)c2ccccc21	.	45µM*	.	.	-12%	.
O=C(Cc1nnc(CNC(=O)c2ccccc2)o1)Nc1cc(C(F)(F)F)ccc1Cl	.	.	.	.	.	-6%
CN(C)/C=C/C(=O)c1ccc2noc(-c3ccccc3)c2c1	-2%	-10%	2%[11.6 µM]	-70*	-3%	?
CN(C(=S)NC(=O)c1ccc(F)cc1)C1CCCCC1	-3%	20%	7%	-3	7%	0%
O=C(NC1CCC(n2cc(C(=O)NC3CC3)nn2)CC1)C(=O)c1ccccc1 (stereo not given)	.	.	.	.	-3%	.
COc1ccccc1-c1ccnc(-n2ncc(C(=O)N[C@H]3CCCCNC3=O)c2C2CC2)n1	.	.	.	.	-4%	.
O=C(OCCC12CC3CC(CC(C3)C1)C2)c1ccc(NCc2cc(O)ccc2O)cc1	?	?	?	-59*	-11%	?
CCOC(=O)C1CCCN(C(=O)c2cnn(-c3ncc4c(n3)-c3ccccc3CC4)c2C)C1 (stereo not given)	.	.	.	.	0%	.
O=C(NN1C(=O)CSC1=S)C(=O)NN1C(=O)CSC1=S	-13%	?	22µM*	-67*	2%	.
Cc1ccc(/C=N/Nc2ccnc3cc(Cl)ccc23)c(C)c1	4%	?	-14%	-82*	-12%	2%
Cc1cc2c(s1)c1cnn(Cc3cc(Cl)ccc3F)c(=O)c1n2C	.	.	.	.	.	-4%
NC(=O)c1cc([N+](=O)[O-])ccc1NCc1cccc([N+](=O)[O-])c1	-6%	18%	-32%	-18	-5%	0%
Cc1ccc(Cl)cc1N1CCN(S(=O)(=O)c2ccc3[nH]c4c(c3c2)CCCCC4)CC1	-11%	-10%	.	.	-2%	3%
CN(C)c1ccc(/C=C/c2cc[n+](C)c3ccc4ccccc4c23)cc1	.	?	.	.	-10%	.
CCCc1nc2cccnc2n1C1CCN(C(=O)Cn2nccc2C)CC1	.	.	.	.	-1%	.
CSC1=NSC2=NC(=O)/C(=C/c3coc4ccc(O)cc4c3=O)C(=N)N12	?	45µM*	45µM*	-74*	6%	?
COc1cc2nc(N3CCCN(C)CC3)nc(NC3CCN(C)C3)c2cc1OC (stereo not given)	.	?	.	.	-3%	.
O=C(CSc1nnc(-c2ccco2)c(-c2ccco2)n1)Nc1ccccc1	?	?	35µM*	-84*	-5%	?
O=c1c2cc(F)ccc2sn1-c1ccc(F)cc1	2%	79µM*	-1%	-90*	-4%	-11%
O=c1[nH]c(=O)c2nnc(N/N=C/c3ccccc3F)nc2[nH]1	8%	-2%	-8%	-88*	-2%	0%
O=C(O)c1c[nH]n2c(=S)ncnc12	0%	.	-5%	-24	-5%	.
CC(=O)c1ccc(F)c(-c2cc(C)cc3c2OC(CNC(=O)c2ccnn2C)C3)c1 (stereo not given)	.	.	.	.	-4%	.
Cc1ccc(S(=O)(=O)Nn2c(C)ccc2C)cc1	-6%	-8%	-3%	-58*	-1%	8%
O=[N+]([O-])c1cc([N+](=O)[O-])c2oc(-c3ccccc3)c(Br)c2c1O	-21%	45µM*	?	-102*	-4%	.
CN1/C(=C\P(=O)(N(C)C)N(C)C)C(C)(C)c2ccccc21	-3%	-17%	50µM*	.	-4%	?

Assay outcomes deposited in PubChem BioAssay by National Center for Advancing Translational Sciences (NCATS).
